Drawing on PubChem BioAssay (EPA / NIEHS), this text covers AC50 and outcome for 40 molecules.

The AC50 is the midpoint of the concentration-response curve, whichever way the signal moves.

Activity calls are given as the source filed them. The calls were made as follows: active = hit-call score of the fitted dose curve at least 0.9, where 1 is the maximum; inactive = score below 0.9.

The nature of this assay: APR_HepG2_MitoMass_72hr: Apredica 72-hour HepG2 Assay for Mitochondrial Mass (AID 2282924).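 Also: MitoTracker Red CMXRos stain intensity per cell imaged as mitochondrial mass.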 The settings on record: high-content imaging, actives raise or lower the signal. Here is the method: APR_HepG2_72hr is a cell-based, multiplexed-readout assay that uses HepG2, a human liver cell line, with measurements taken at 72 hours after chemical dosing in a 384-well plate.APR_HepG2_MitoMass_72hr is one of 10 assay component(s) measured or calculated from the APR_HepG2_72hr assay. It is designed to make measurements of cell phenotype, a form of morphology reporter, as detected with fluorescence intensity signals by HCS Fluorescent Imaging technology.Data from the assay component APR_HepG2_MitoMass_72hr was analyzed into 1 assay endpoint. This assay endpoint, APR_HepG2_MitoMass_72hr, was analyzed with bidirectional fitting relative to DMSO as the negative control and baseline of activity. Using a type of morphology reporter, gain or loss-of-signal activity can be used to understand changes in the signaling. Furthermore, this assay endpoint can be referred to as a primary readout, because this assay has produced multiple assay endpoints where this one serves a signaling function. To generalize the intended target to other relatable targets, this assay endpoint is annotated to the cell morphology intended target family, where the subfamily is organelle conformation.
Cells were treated with dimethyl sulfoxide (DMSO) as a solvent control at a final concentration of 0.5% v/v or with compounds in DMSO with a resulting final DMSO concentration of 0.5% v/v. Compound treatment was done at concentrations of 0.39, 0.78, 1.56, 3.12, 6.24, 12.5, 25, 50, 100, and 200 uM in duplicate on each plate. Cells were treated with compounds for 1, 24, or 72 hr. Carbonyl […] m-chloro-phenylhydrazone (CCCP) and taxol were used as positive controls for mitochondrial function and cytoskeletal stability, respectively; DMSO served as the negative control for this experiment. Cells were fixed by the direct addition of 50 uL formaldehyde in Hank's Balanced Salt Solution (HBSS) to a final concentration of 3.7%. After incubation in the fixation medium for 30 min at room temperature (293-298 K), cells were rinsed twice with HBSS and treated with cell permeabilization buffer (16 uL of 0.5% Triton X-100) for 10 min at room temperature (293-298 K) before labeling. For mitochondrial membrane potential and mitochondrial measurements, pre-fixed cells were incubated with 50 uL of MitoTracker Red CMXRos (Invitrogen) at a concentration of 250 nM for 30 min before fixation. In the remaining cases, post-fixed cells were labeled by incubation with a multiplexed mixture of primary antibodies in HBSS for 60 min at room temperature (293-298 K) to detect immunoreactivity of c-Jun (1:500), phospho-histone H3 (1:100), phospho-histone H2A.x (1:200), p53 (1:400), alpha-tubulin (1:200) and Hoechst 33342 (2 ug/mL). Cells were labeled for multiplexed imaging on two separate plates: a) Hoechst 33342, MitoTracker Red, phospho-histone H3, and alpha-tubulin, and b) Hoechst 33342, phospho-histone H2A.x, and c-Jun. A final rinse with HBSS (50 uL) was performed before analysis. The primary and secondary antibodies for the proteins were phospho-histone H3 (rabbit anti-phospho-histone H3 and FITC-donkey anti-rabbit IgG), phospho-histone H2A.x (mouse anti-phospho-histone H2A.x and FITC-donkey anti-mouse IgG), c-Jun (rabbit anti-phospho-c-Jun and Cy3-donkey anti-rabbit IgG), p53 (sheep anti-p53 and Cy5-donkey anti-sheep IgG), alpha-tubulin (mouse anti-alpha-tubulin and Cy5-donkey anti-mouse IgG). These antibodies are available as the CellCiphr HepG2 assay kit (Millipore).Digital images of each well were captured using a Cellomics ArrayScan VTI (Thermo Scientific Cellomics) (0.8 NA objective, 0.63x optical coupler, and XF-93 filter set) at 20x magnification. The images were acquired using the autofocus feature of the ArrayScan instrument, which entails the following steps. First, the camera focuses on channel 1 (Hoechst 33342), where nuclei are identified. Second, a Z offset of 1 um is used for capturing mitochondria (MitoTracker Red). […]
As to `CC(=O)O`, the AC50 was 0.0355 µM (active).
`COC(=O)CCC(=O)OC`: the outcome was inactive.
On to `Oc1ccc(O)cc1`, for which the half-maximal activity concentration (AC50) was 46.3 µM (active).
On to `CCCCOC(=O)CCCCC(=O)OCCCC`, for which the result was inactive.
With `CCCCC(CC)COC(=O)CCCCCCCC(=O)OCC(CC)CCCC` (stereo not given), the molecule was classed as inactive.
The same measure, in the same setting: the value for `NC1CCCCC1` was “inactive”.
Turning to `Cc1c(C)c2c(c(C)c1O)CCC(C)(COc1ccc(CC3SC(=O)NC3=O)cc1)O2` (stereo not given), the AC50 was 61.8 µM (active).
Take `CCCC[C@H]1CN(CC2CCOCC2)C(=O)OC12CCN(C1(C)CCN(C(=O)c3c(C)ncnc3C)CC1)CC2`: the outcome was inactive.
As for `CN(C)C(=O)NC1(c2ccccc2)CCN(CC[C@@]2(c3ccc(F)c(F)c3)CN(C(=O)c3ccccc3)CCO2)CC1`, the result was inactive.
Regarding `Cn1cnc2c1c(=O)[nH]c(=O)n2C`, the result was inactive.
For `COC(=O)CCCC(=O)OC`, the outcome was inactive.
`CCCCCCCCCC[N+](C)(C)[O-]`: the molecule was classed as inactive.
Same read-out and setting: the value for `CC(=O)O[C@]1(C(C)=O)CC[C@H]2[C@@H]3C=C(Cl)C4=CC(=O)[C@@H]5C[C@@H]5[C@]4(C)[C@H]3CC[C@@]21C` was “inactive”; that for `CC(C)c1cccc(C(C)C)c1` was “inactive”.
On the same count and under the same terms, the value for `CCc1cc(C2=C(C(=O)O)N(c3ccccc3C(F)(F)F)S(=O)(=O)c3ccccc32)cc2c1OCO2` was “inactive”.
As to `N[C@@H](Cc1c[nH]c2ccccc12)C(=O)O`, the outcome was inactive.
Take `CC1=C(C)S(=O)(=O)CCS1(=O)=O`: the AC50 is 35.9 µM (active).
`CCCCc1nc2cccnc2n1Cc1ccc(-c2ccccc2-c2nnn[nH]2)cc1`: the AC50 is 118 µM (active).
Turning to `COc1ccc(C(=O)Nc2nc3ccccc3c(NCc3ccccc3)c2C#N)cc1`, the half-maximal activity concentration (AC50) was 5.59 µM (active).
On to `O=C1CCCCC1`, for which the molecule was classed as inactive.
As for `CSc1ccc(Oc2ccc(S(N)(=O)=O)cc2CN(C)C)cc1C`, the call was inactive.
As for `CC(C)c1cccc(C(C)C)c1NC(=O)NS(=O)(=O)c1cc(C(C)(C)O)co1`, the molecule was called inactive.
Same read-out and setting: the value for `CC(C)(O)c1ccc(CNC(=O)c2cccnc2Oc2ccc(F)cc2)cc1` was “inactive”; that for `O=C(O)CN(CC(=O)O)CC(=O)O` was “inactive”; that for `CC(C)COC(=O)CCCCC(=O)OCC(C)C` was “inactive”.
For the molecule `CO[C@@H]1COCC[C@@H]1N[C@@H]1CC[C@@](C(=O)N2CCc3ncc(C(F)(F)F)cc3C2)(C(C)C)C1`, the molecule was called inactive.
Same read-out and setting: the value for `CC(COCC(C)OC(=O)c1ccccc1)OC(=O)c1ccccc1` (stereo not given) was “inactive”.
The same measure, in the same setting: the value for `CN(C)C(=O)NC1(c2ccccc2)CCN(CCC[C@]2(c3ccc(Cl)c(Cl)c3)CCCN(C(=O)c3ccccc3)C2)CC1` was “inactive”; that for `CCCCCCCC(=O)OC` was “inactive”; that for `CCCCC(CC)COP(=O)(OCC(CC)CCCC)OCC(CC)CCCC` (stereo not given) was “inactive”.
`C/C=C/C=C/C(=O)O`: the AC50 is 47.5 µM (active).
Still for that read-out and setting: the value for `O=C1OC(c2ccc(O)cc2)(c2ccc(O)cc2)c2ccccc21` was 102 µM (active).
In the case of `CC(=O)OCC(COC(C)=O)OC(C)=O`, the result was inactive.
In the case of `Cc1cc(Cc2ccc(N)c(C)c2)ccc1N`, the AC50 is 67.3 µM (active).
In the case of `CC(C)(C)c1ccccc1`, the molecule was classed as inactive.
For `CCCCCCCCCCCCCCOS(=O)(=O)O`, the AC50 was 121 µM (active).
For `Cc1ccc(C(C)(C)C)c(O)c1`, the molecule was called inactive.
Turning to `CCCCC(CC)CO` (stereo not given), the call was inactive.
On the same count and under the same terms, the value for `Cc1occc(=O)c1O` was “inactive”.
On to `COc1ccc(OC(F)(F)F)cc1CN[C@H]1CCCN[C@H]1c1ccccc1`, for which the AC50 is 62.3 µM (active).
